Source: PubChem BioAssay (Sanford-Burnham Center for Chemical Genomics)
Only some compounds are listed: those with a hit (about 4% of all), similar ones and a draw of the others.
TWEAK-Fn14 inh – TWEAK-Fn14 signaling inhibition. TWEAK-stimulated Fn14 reporter cells, luciferase luminescence, 8 h. inhibition, % at 10 µM. 360,000 compounds, 2% hits. AID 1159606; in the data active = inhibition above about 50%
TROY signal inh – TROY signaling inhibition. inhibition, % at 10 µM. Q293 LMP1-TROYcd NF-kB luciferase reporter, 4 h. 360,000 compounds, 0.98% hits;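 active = compounds whose plate-normalised and pattern-corrected inhibition of the luciferase reporter signal at the single screening dose is 50% or more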
CF NFkB block – inhibitors of cystic fibrosis induced NF-kB | KKLEB NF-kB-GFP reporter, PAF-induced, GFP fluorescence overnight | inhibition, % at 5 µM | 360,000 compounds, 0.86% hits | AID 588850;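 active = at least 50% inhibition at 5 µM, scaled per plate between neutral and stimulator controls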;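 also: PAF is a Pseudomonas aeruginosa culture filtrate used as stimulus; plate controls were PAF-stimulated DMSO wells for no effect and unstimulated DMSO wells for full effect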
KKLEB tox – reduces viability of KKLEB cystic fibrosis airway cells; KKLEB CF airway cells viability, ATPlite luminescence, overnight; hits give low values; cells stimulated with P. aeruginosa culture filtrate; activity change (cytotoxicity), % at 5 µM; 360,000 compounds, 0.36% hits; AID 602141;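 active = corrected activity change at or below -50% at 5 µM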
Peg3 prom inh – inhibitors of Peg3 promoter; HeLa PEG-Prom luciferase reporter, luminescence, overnight; inhibition, % at 20 µM; 360,000 compounds, 1.7% hits; AID 588405;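 active = inhibition of at least 50% at 20 µM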
HIF-2a block – inhibitors of HIF-2a. 786-0 RCC cells HIF-2a reporter, luciferase luminescence, overnight. inhibition, % at 18.8 µM. 360,000 compounds, 0.72% hits. AID 624352;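 active = inhibition of the luminescence signal of 40% or more relative to plate controls, in a single-dose primary screen at 18.75 µM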
Mdm2-MdmX confirm – confirmation of inhibitors of human Mdm2/MdmX interaction, set 2 | inhibition, % at 8 µM | shares compounds with HIF-2a block | 740 compounds, 99% hits | SaOS-2 split-luciferase Mdm2/MdmX complementation, luminescence;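 active = mean inhibition of the luminescence signal across two replicates at or above 26 percent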
HIF-2a inh conf – confirmation of HIF-2a inhibitors; shares compounds with HIF-2a block; inhibition, % at 18.8 µM; 786-0 RCC cells, HIF-2a luciferase reporter luminescence, overnight; 1,800 compounds, 56% hits;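 active = mean inhibition across four replicates of at least 40 percent at the single tested concentration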
HIF-1a cs – counter-screen for HIF-2a inhibitors: HIF-1a inhibition in MiaPaCa-2 cells. shares compounds with HIF-2a block. MiaPaCa-2 HIF-1a luciferase reporter, desferoxamine, overnight. inhibition, % at 18.8 µM. 1,800 compounds, 72% hits. AID 651589;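 active = mean inhibition of the reporter signal across four replicates at the single tested dose of 50% or more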
Starred values were filed as active, the others as inactive; x = not tested or not shown.

SMILES	TWEAK-Fn14 inh	TROY signal inh	CF NFkB block	KKLEB tox	Peg3 prom inh	HIF-2a block	HIF-2a inh conf	HIF-1a cs	others
CSCc1c(C(=O)Nc2ccccc2N2CCOCC2)oc2ccccc12	12	7	-11	-7	-6	5	x	x
CCOC(=O)C1=C(C)NC(C)=C(C(=O)OCC)C1C(=O)OCC(=O)NCc1ccccc1OC	-23	-21	6	3	9	8	x	x
CCCCC(Sc1nc(N)c(NC(=O)c2ccco2)c(=O)[nH]1)C(=O)O (centres undefined)	3	-5	-4	6	2	9	x	x
Cc1c(-c2ccccc2)c(-c2ccc(OCCN(C)C)cc2)n2ccccc12	6	-6	22	-17	-7	-5	x	x
CCCC[C@H](CN[C@@H](CNC)[C@H](C)CC)NCCC12CCC(CC1)C2	-11	-20	-12	-1	102*	-7	x	x	Mdm2-MdmX confirm=103*
O=C(O)CCSc1nnc(-c2ccc3c(c2)OCO3)o1	82*	52*	8	-4	36	92*	96*	80*
CCOc1cc(CNc2ccc3c(c2)OCCO3)cc(Br)c1OC	94*	85*	41	-36	46	45*	67*	98*
CC1(Cc2ccccc2OC(F)(F)F)C(=O)Nc2ccc(-c3ccsc3)cc21 (centres undefined)	22	10	2	-16	43	-4	x	x
O=c1[nH]c2cc3ccccc3cc2nc1-c1nnnn1Cc1ccccc1	13	7	x	x	x	5	x	x
NNC(=O)COc1ccc(-c2nccc(-c3ccc(F)cc3)n2)cc1	55*	14	-21	4	-51	68*	79*	52*
Cc1ccc(C(=O)Nc2cccc3ccccc23)cc1	-22	-29	-1	-4	-134	-167	x	x
CC(C)c1ccc(S(=O)(=O)c2nnn3c2nc(N2CCCCC2)c2ccccc23)cc1	1	10	13	6	-3	9	x	x
O=C(NC1CC1)C1CCN(S(=O)(=O)c2ccc(Cl)c([N+](=O)[O-])c2)CC1	0	12	-6	9	41	22	x	x	Mdm2-MdmX confirm=102*
O=C(Nc1cccc(Cl)c1)c1cc(N=Nc2ccc([N+](=O)[O-])cc2Cl)ccc1O	83*	39	76*	-32	79*	-84	x	x	Mdm2-MdmX confirm=95*
O=C(COc1ccc([N+](=O)[O-])cc1Cl)NCCN1C(=O)CSC1=O	-12	-12	-14	11	0	0	x	x
Cc1nn(-c2ccccc2)c(Cl)c1CN(C(=O)CCl)c1cccc2ccccc12	77*	1	32	1	95*	62*	73*	106*	Mdm2-MdmX confirm=103*
COc1ccc(Cn2nnnc2C(c2cc3cccc(C)c3[nH]c2=O)N2CCN(C)CC2)cc1 (centres undefined)	13	5	-24	-5	12	41*	-3	10
Cc1ccc(C)c(S(=O)(=O)/N=C2\C=C(NS(=O)(=O)c3ccccc3)C(=O)c3ccccc32)c1	18	18	32	3	32	5	x	x
CC1C/C(=C/c2ccncc2)C(=O)/C(=C/c2ccncc2)C1 (centres undefined)	100*	66*	82*	-55*	104*	94*	x	x	Mdm2-MdmX confirm=100*
COc1ccc(S(=O)(=O)NCc2cc(=O)n(C)c(=O)n2C)cc1C	6	17	-12	-3	12	3	x	x
CCOC(=O)C(C)(C)N(Cc1ccccc1C)S(=O)(=O)c1ccc(Cl)c([N+](=O)[O-])c1	26	-5	2	-1	100*	40*	21	42
CCOc1ccc(-c2cc(CCCC(=O)Nc3cc(OC)ccc3OC)no2)cc1	50	23	-11	21	-38	57*	79*	52*
Cn1c(C(=O)OCC(=O)NCc2ccc(F)cc2)cc2occc21	-1	-3	7	-8	10	-6	x	x
O=[N+]([O-])c1ccc(Oc2cccc(F)c2)c2ccncc12	33	15	41	-17	18	47*	30	79*
COc1cc(OC)c(NC(=O)c2ccccc2F)cc1Cl	-11	-43	-10	-6	-56	-61	x	x
SMILES	TWEAK-Fn14 inh	TROY signal inh	CF NFkB block	KKLEB tox	Peg3 prom inh	HIF-2a block	HIF-2a inh conf	HIF-1a cs	others
CCn1cc(CCCC(=O)NCc2ccc(OC)cc2)c2ccccc21	-5	20	4	-7	12	-2	x	x
CCC1CCCCN1S(=O)(=O)c1ccc2c(c1)CCN2C(=O)C1CCC1 (centres undefined)	7	4	22	-21	23	27	x	x
COc1ccc(/C=C2\SC(=O)N(CCCC(=O)Nc3cc(Cl)ccc3C(=O)O)C2=O)cc1	104*	85*	-4	-2	76*	89*	98*	99*
CCN(c1ccccc1)S(=O)(=O)c1ccc(NC(=O)c2nc(S(C)(=O)=O)ncc2Cl)cc1	88*	70*	102*	-101*	108*	92*	x	x	Mdm2-MdmX confirm=102*
CC1(C)OC(=O)C=C[C@]2(C)[C@H]3CC[C@@]4(C)[C@H](c5ccoc5)OC(=O)[C@H]5O[C@]54[C@]3(C)C(=O)C[C@@H]12	8	-12	-13	9	2	11	x	x
O=C(CN(c1cccc(C(F)(F)F)c1)S(=O)(=O)c1ccc(Cl)c([N+](=O)[O-])c1)NCc1ccc(F)cc1	30	11	9	1	88*	82*	40	105*
O=C(COC(=O)Cc1n[nH]c(=O)c2ccccc12)Nc1ccc(Cl)cc1F	-5	3	-1	2	11	15	x	x
COc1cc(/C=C/C(=O)c2ccc(NS(=O)(=O)c3ccc(C)cc3)cc2)cc(OC)c1O	60*	0	-14	13	65*	54*	64*	104*
Cc1ccc(NC(=O)C(=Cc2ccc(C(=O)O)cc2)C(=O)Nc2ccc(C)cc2C)c(C)c1	70*	-25	14	-58*	95*	85*	92*	104*	Mdm2-MdmX confirm=102*
COc1ccc(-c2noc(-c3csc([C@@H]4O[C@H](CO)[C@H](O)[C@H](O)[C@H]4O)n3)n2)cc1OC	-1	16	5	-6	-24	-15	x	x
CCSc1nc(-c2ccccc2)nc(C(Cl)Cl)n1	41	-3	14	-15	102*	71*	61*	105*
S=C(c1ccc(-c2ccccc2)cc1)N1CCOCC1	50	8	2	-11	23	86*	89*	54*
Fc1cccc(NCCc2c[nH]c3ccccc23)n1	-24	-68	-14	8	-179	-186	x	x
CCSc1ccc(-c2cc(NC=O)c3ncc(-c4cccc(C(=O)NCCN(C)C)c4)n3c2)cc1	-181	-12	-30	-2	89*	92*	-9	101*
COc1ccc(-c2ccc3[nH]c4c(c3c2)CCN2C[C@@H]([C@H](C)OC(=O)Nc3cc(Cl)cc(Cl)c3)[C@@H](N(C)C(=O)Nc3cc(Cl)cc(Cl)c3)C[C@@H]42)cc1	40	5	17	-7	33	27	x	x
